According to PubChem BioAssay (EPA / NIEHS):
Values joined by “and” are separate entries in the source; they are usually repeats but may differ in a detail not shown here. Identical values can stand only once. Inconclusive results are not listed. The source holds several records for some structures; these can differ, active in one and inactive in another. Active and inactive are the calls of the source. How the source made its calls, unless noted: active means hit-call score of the fitted dose curve at least 0.9, where 1 is the maximum; inconclusive means response in the unintended direction; inactive means score below 0.9.

Assays:
[1] = molecular target: Retinoic acid receptor RXR-alpha (Homo sapiens) (UniProt P19793); experiment: OT_NURR1_NURR1RXRa_0480: Odyssey Thera (OT) 8-hour HEK293T Protein Complementation Assay for Nurr1/retinoid X receptor (RXR) (AID 2283385)
In short: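 Read-out: fluorescence from protein-fragment complementation between Nurr1 and RXRα in human HEK293T cells, 8 h after dosing. DMSO served as negative control; increased signal counted as activity.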

[2] = molecular target: Retinoic acid receptor RXR-alpha (Homo sapiens) (UniProt P19793); experiment: OT_NURR1_NURR1RXRa_1440: Odyssey Thera (OT) 24-hour HEK293T Protein Complementation Assay for Nurr1/retinoid X receptor (RXR) (AID 2283386)
In short: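 Fluorescence PCA read-out; HEK293T; 24 h post-dose; bait/prey fused to reporter fragments; gain-of-signal fit vs DMSO negative control.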

[3] = molecular target: Peroxisome proliferator-activated receptor gamma (Homo sapiens) (UniProt P37231); experiment: OT_PPARg_PPARgSRC1_0480: Odyssey Thera (OT) 8-hour Protein-Complementation Assay for Peroxisome Proliferator-activated Receptor Gamma / SRC-1 Co-activator (AID 2283387);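 further: nuclear to cytoplasmic split Venus YFP fluorescence ratio reporting PPARg SRC-1 interaction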
In short: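 HEK293T transiently transfected with PPARg and SRC-1 fused to Venus YFP fragments, compounds 8 h at 37C. Fixed, Draq5-stained cells imaged; nuclear/cytoplasmic 488 nm fluorescence ratio over at least 350 cells per image; gain fitted versus DMSO.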

[4] = molecular target: Peroxisome proliferator-activated receptor gamma (Homo sapiens) (UniProt P37231); experiment: OT_PPARg_PPARgSRC1_1440: Odyssey Thera (OT) 24-hour Protein-Complementation Assay for Peroxisome Proliferator-activated Receptor Gamma/ SRC-1 Co-activator (AID 2283388)
In short: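 Readout: nuclear-to-cytoplasmic 488 nm fluorescence ratio, ≥350 cells per image, 8 images per well, after 24 h compound exposure of HEK293T expressing PPARg/SRC-1 split-YFP fusions. Activity fitted in positive direction against DMSO.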

[5] = read-out: Tumor necrosis factor receptor superfamily member 6 (Homo sapiens) (UniProt P25445); experiment: LTEA_HepaRG_FAS: Life Technologies and Expression Analysis (LTEA) Assay for Fas cell surface death receptor (FAS) using HepaRG (AID 2283447; active means hit-call score of the fitted dose curve at least 0.9, where 1 is the maximum; inactive means score below 0.9); conditions: mRNA level, 48 h; actives raise or lower the signal
In short: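 FAS transcript level was measured by TaqMan qRT-PCR against three housekeeping genes after 48 h chemical exposure. Cells were HepaRG, 0.5% DMSO vehicle, with a top concentration of 100 uM and half-log dilutions over eight points, in duplicate.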

[6] = read-out: Fatty acid synthase (Homo sapiens) (UniProt P49327); experiment: LTEA_HepaRG_FASN: Life Technologies and Expression Analysis (LTEA) Assay for Fatty Acid Synthase (FASN) using HepaRG (AID 2283448; active means hit-call score of the fitted dose curve at least 0.9, where 1 is the maximum; inactive means score below 0.9;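 on AC50: differentiated human HepaRG liver cells in serum-free induction medium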); conditions: mRNA level, 48 h; actives raise or lower the signal
In short: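 HepaRG, 48 h exposure, 8-pt half-log series top 100 uM, 0.5% DMSO vehicle, duplicates. Readout: FASN transcript by Fluidigm qRT-PCR; housekeeping-normalized; bidirectional curve fit vs DMSO baseline.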

[7] = read-out: Cyclin D2 (CCND2), CCND2 (gene 894); experiment: LTEA_HepaRG_CCND2: Life Technologies and Expression Analysis (LTEA) Assay for Cyclin D2 (CCND2) using HepaRG (AID 2283449; active means hit-call score of the fitted dose curve at least 0.9, where 1 is the maximum; inactive means score below 0.9); conditions: mRNA level, 48 h; actives raise or lower the signal
In short: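 CCND2 transcript levels, quantified by qRT-PCR and normalised to three housekeeping genes, were fitted bidirectionally against 0.5% DMSO. HepaRG cultures were dosed 48 h in duplicate with an 8-point half-log series up to 100 uM.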

[8] = CEETOX_H295R_OHPREG: CeeTox H295R High-throughput Steroidogenesis Assay for OH-Pregnenolone (OHPREG) (AID 2283434; active means hit-call score of the fitted dose curve at least 0.9, where 1 is the maximum; inactive means score below 0.9); conditions: actives raise or lower the signal
In short: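 Secreted 17alpha-hydroxypregnenolone measured by HPLC-MS/MS after liquid-liquid extraction. Human adrenal H295R cells received 48 h forskolin (10 uM) stimulation before 48 h chemical exposure at 0.1% final DMSO; MTT viability in same wells; bidirectional fit against DMSO.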

[9] = CEETOX_H295R_CORTIC: CeeTox H295R High-throughput Steroidogenesis Assay for Corticosterone (CORTIC) (AID 2283437; active means hit-call score of the fitted dose curve at least 0.9, where 1 is the maximum; inactive means score below 0.9); conditions: actives raise or lower the signal
In short: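 Medium corticosterone was quantified by tandem mass spectrometry following 48 hours of chemical exposure (0.1% DMSO) in human H295R cells previously stimulated 48 hours with 10 uM forskolin. Viability checked by MTT; chemicals diluted and retested when viability fell below 70%.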

[10] = CEETOX_H295R_CORTISOL: CeeTox H295R High-throughput Steroidogenesis Assay for Cortisol (AID 2283438; active means hit-call score of the fitted dose curve at least 0.9, where 1 is the maximum; inactive means score below 0.9;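 further: cortisol secreted into medium quantified by LC-MS/MS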); conditions: actives raise or lower the signal
In short: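 Read-out: cortisol in culture medium by reverse-phase C18 HPLC with ESI-positive tandem MS, after MTBE liquid-liquid extraction. Cells: human adrenal H295R, forskolin-primed (10 uM, 48 h) before 48 h chemical exposure in 0.1% DMSO.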

[11] = CEETOX_H295R_DOC: CeeTox H295R High-throughput Steroidogenesis Assay for DOC (AID 2283439; active means hit-call score of the fitted dose curve at least 0.9, where 1 is the maximum; inactive means score below 0.9); conditions: actives raise or lower the signal
In short: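 Human adrenocortical H295R cells, passages up to 10, received 10 uM forskolin for 48 h before chemical addition. After another 48 h exposure in 0.1% DMSO, secreted DOC was measured by LC-MS/MS, with gain or loss fitted against DMSO controls.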

[12] = CEETOX_H295R_PROG: CeeTox H295R High-throughput Steroidogenesis Assay for Progesterone (PROG) (AID 2283442; active means hit-call score of the fitted dose curve at least 0.9, where 1 is the maximum; inactive means score below 0.9); conditions: actives raise or lower the signal
In short: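 Progesterone read-out: HPLC-MS/MS on MTBE extracts of conditioned medium after 48 h chemical exposure of forskolin-primed (10 uM, 48 h) H295R cells. Gain or loss of signal was fitted relative to DMSO baseline.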

[13] = CEETOX_H295R_11DCORT: CeeTox H295R High-throughput Steroidogenesis Assay for 11-Deoxycortisol (11DCORT) (AID 2283432; active means hit-call score of the fitted dose curve at least 0.9, where 1 is the maximum; inactive means score below 0.9;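 on AC50: 11-deoxycortisol secreted into the medium measured by LC-MS/MS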); conditions: actives raise or lower the signal
In short: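 H295R cells prestimulated 48 h with 10 uM forskolin, then exposed 48 h to chemical in 0.1% DMSO. 11-Deoxycortisol in medium quantified by HPLC-MS/MS after MTBE extraction; bidirectional fit versus DMSO. MTT viability read in same wells.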

[14] = CEETOX_H295R_OHPROG: CeeTox H295R High-throughput Steroidogenesis Assay for OH-Progesterone (OHPROG) (AID 2283435; active means hit-call score of the fitted dose curve at least 0.9, where 1 is the maximum; inactive means score below 0.9;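 on AC50: 17alpha-hydroxyprogesterone secreted into medium measured by HPLC-MS/MS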); conditions: actives raise or lower the signal
In short: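 HPLC-MS/MS quantification of 17alpha-hydroxyprogesterone secreted by H295R cells after 48 h chemical exposure, following 48 h 10 uM forskolin prestimulation. Gain or loss of signal fitted relative to DMSO. Viability checked by MTT in the same wells.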

[15] = read-out: Cyclin D1 (CCND1), CCND1 (gene 595); experiment: LTEA_HepaRG_CCND1: Life Technologies and Expression Analysis (LTEA) Assay for Cyclin D1 (CCND1) using HepaRG (AID 2283451; active means hit-call score of the fitted dose curve at least 0.9, where 1 is the maximum; inactive means score below 0.9;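 on AC50: differentiated human HepaRG liver cells in serum-free induction medium; TaqMan qRT-PCR transcript level normalised to ACTB GAPDH and POLR2A housekeeping genes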); conditions: mRNA level, 48 h; actives raise or lower the signal
In short: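 qRT-PCR (Fluidigm 96.96 array) read-out of transcript level, housekeeping-normalized (ACTB/GAPDH/POLR2A). HepaRG cells, 48 h chemical exposure, 8-point half-log series from 100 uM, 0.5% DMSO vehicle; gain or loss relative to DMSO baseline.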

[16] = read-out: Cyclin Dependent Kinase Inhibitor 1A (CDKN1A), CDKN1A (gene 1026); experiment: LTEA_HepaRG_CDKN1A: Life Technologies and Expression Analysis (LTEA) Assay for Cyclin Dependent Kinase Inhibitor 1A (CDKN1A) using HepaRG (AID 2283450; active means hit-call score of the fitted dose curve at least 0.9, where 1 is the maximum; inactive means score below 0.9); conditions: mRNA level, 48 h; actives raise or lower the signal
In short: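 HepaRG, 48 h dosing, 8-pt half-log series from 100 uM top, 0.5% DMSO vehicle, duplicates. Readout: TaqMan qRT-PCR of CDKN1A transcript, housekeeping-normalized (ACTB, GAPDH, POLR2A). Up/down curve fit relative to DMSO.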

[17] = CEETOX_H295R_ESTRADIOL: CeeTox H295R High-throughput Steroidogenesis Assay for Estradiol (AID 2283440; active means hit-call score of the fitted dose curve at least 0.9, where 1 is the maximum; inactive means score below 0.9;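 further: estradiol secreted into medium quantified by LC-MS/MS after dansyl derivatisation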); conditions: actives raise or lower the signal
In short: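 H295R, 48 h forskolin (10 uM) prestim → 48 h compound, 0.1% DMSO final. Estradiol in medium: MTBE extraction, dansyl chloride derivatization, LC-MS/MS. Fit bidirectional vs DMSO baseline; MTT viability in same wells.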

[18] = CEETOX_H295R_ESTRONE: CeeTox H295R High-throughput Steroidogenesis Assay for Estrone (AID 2283441; active means hit-call score of the fitted dose curve at least 0.9, where 1 is the maximum; inactive means score below 0.9;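 further: estrone secreted into medium measured by LC-MS/MS after dansyl derivatization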); conditions: actives raise or lower the signal
In short: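 Forskolin-stimulated H295R cells are treated 48 h with chemical, and estrone in the medium is measured by LC-MS/MS. Activity is fitted in both directions relative to DMSO controls, with chemicals diluted until MTT viability reaches at least 70%.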

[19] = CEETOX_H295R_ANDR: CeeTox H295R High-throughput Steroidogenesis Assay for Androstenedione (ANDR) (AID 2283436; active means hit-call score of the fitted dose curve at least 0.9, where 1 is the maximum; inactive means score below 0.9); conditions: actives raise or lower the signal
In short: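 Medium from 48 h chemical-treated H295R adrenal cells was extracted with MTBE and androstenedione measured by LC-MS/MS. Activity was fit in both directions relative to DMSO. Cytotoxic concentrations were re-tested after dilution until MTT viability reached ≥70%.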

[20] = molecular target: Bile acid receptor (Homo sapiens) (UniProt Q96RI1); experiment: OT_FXR_FXRSRC1_1440: Odyssey Thera (OT) 24-hour HEK293T Protein-Complementation Assay for Farnesoid X receptor/SRC-1 Co-activator (AID 2283384)
In short: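 Fluorescence readout, 24 h post-dose, HEK293T; FXR and SRC-1 fused to complementary reporter fragments, association reconstitutes signal. Positive-direction fit vs DMSO baseline.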

Measured: AC50

Sequence of Fatty acid synthase (Homo sapiens) (P49327 whole entry, looked up): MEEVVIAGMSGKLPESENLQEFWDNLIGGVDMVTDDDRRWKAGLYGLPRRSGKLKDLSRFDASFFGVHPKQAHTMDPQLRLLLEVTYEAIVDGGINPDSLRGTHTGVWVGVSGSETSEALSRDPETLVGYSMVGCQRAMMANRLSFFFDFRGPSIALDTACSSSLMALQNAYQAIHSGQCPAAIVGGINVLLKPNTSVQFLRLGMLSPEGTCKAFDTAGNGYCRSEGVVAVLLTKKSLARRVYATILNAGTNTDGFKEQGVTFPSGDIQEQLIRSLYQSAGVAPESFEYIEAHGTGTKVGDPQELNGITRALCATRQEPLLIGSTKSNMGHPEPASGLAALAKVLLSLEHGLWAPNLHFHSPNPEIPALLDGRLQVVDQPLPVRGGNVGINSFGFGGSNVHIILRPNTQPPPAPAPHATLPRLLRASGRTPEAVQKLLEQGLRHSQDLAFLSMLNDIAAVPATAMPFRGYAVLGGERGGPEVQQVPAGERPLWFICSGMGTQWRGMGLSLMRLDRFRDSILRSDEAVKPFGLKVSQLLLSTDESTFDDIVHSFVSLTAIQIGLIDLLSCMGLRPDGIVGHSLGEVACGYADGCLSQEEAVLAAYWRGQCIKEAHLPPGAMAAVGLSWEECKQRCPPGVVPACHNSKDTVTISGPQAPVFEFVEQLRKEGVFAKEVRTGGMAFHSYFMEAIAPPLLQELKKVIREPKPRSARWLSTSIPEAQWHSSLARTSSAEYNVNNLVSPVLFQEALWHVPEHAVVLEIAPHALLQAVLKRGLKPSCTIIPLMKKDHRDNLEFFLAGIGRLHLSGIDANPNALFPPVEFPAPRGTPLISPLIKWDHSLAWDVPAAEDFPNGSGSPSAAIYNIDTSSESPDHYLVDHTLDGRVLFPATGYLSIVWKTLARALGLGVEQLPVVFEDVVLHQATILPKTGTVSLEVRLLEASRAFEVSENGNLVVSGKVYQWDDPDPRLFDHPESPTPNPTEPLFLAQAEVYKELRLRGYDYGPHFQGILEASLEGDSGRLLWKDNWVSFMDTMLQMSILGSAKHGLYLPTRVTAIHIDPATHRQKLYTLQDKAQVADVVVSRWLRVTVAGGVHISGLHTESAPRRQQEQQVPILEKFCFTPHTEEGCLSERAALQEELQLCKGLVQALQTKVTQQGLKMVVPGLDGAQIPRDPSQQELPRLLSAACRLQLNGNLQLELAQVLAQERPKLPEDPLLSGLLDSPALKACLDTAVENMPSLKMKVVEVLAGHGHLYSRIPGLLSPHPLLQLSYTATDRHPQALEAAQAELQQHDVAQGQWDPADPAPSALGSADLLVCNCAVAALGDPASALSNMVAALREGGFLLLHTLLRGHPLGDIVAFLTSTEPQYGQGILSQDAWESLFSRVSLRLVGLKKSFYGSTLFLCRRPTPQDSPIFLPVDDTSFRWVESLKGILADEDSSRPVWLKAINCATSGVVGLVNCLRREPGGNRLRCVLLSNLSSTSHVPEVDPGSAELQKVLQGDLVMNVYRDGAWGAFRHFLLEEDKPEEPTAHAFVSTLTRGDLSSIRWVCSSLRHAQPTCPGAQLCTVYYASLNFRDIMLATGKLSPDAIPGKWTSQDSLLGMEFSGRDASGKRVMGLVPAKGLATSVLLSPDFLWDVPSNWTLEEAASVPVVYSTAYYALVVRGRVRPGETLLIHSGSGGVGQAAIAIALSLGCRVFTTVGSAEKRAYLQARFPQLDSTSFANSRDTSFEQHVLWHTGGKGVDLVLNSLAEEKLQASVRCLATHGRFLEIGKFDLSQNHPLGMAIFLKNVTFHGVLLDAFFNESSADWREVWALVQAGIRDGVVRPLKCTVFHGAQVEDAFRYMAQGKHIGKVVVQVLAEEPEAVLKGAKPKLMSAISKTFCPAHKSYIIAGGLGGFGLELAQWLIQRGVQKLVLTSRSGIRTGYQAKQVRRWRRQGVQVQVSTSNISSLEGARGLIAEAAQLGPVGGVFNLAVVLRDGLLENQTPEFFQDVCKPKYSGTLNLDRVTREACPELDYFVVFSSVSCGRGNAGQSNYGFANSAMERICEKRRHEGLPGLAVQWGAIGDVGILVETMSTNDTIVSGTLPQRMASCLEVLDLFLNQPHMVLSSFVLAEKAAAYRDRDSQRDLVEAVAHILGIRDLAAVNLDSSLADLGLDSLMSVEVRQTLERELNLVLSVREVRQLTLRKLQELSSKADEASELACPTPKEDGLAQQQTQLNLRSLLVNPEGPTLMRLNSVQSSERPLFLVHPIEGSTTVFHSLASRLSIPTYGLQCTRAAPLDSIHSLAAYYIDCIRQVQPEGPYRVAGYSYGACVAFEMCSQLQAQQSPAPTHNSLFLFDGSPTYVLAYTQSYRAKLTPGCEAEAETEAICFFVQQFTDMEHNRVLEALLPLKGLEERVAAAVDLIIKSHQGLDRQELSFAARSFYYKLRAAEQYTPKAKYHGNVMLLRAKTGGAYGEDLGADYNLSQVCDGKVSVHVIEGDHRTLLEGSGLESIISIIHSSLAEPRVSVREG
Sequence of Retinoic acid receptor RXR-alpha (Homo sapiens) (P19793 whole entry, looked up, the tested form may be a part): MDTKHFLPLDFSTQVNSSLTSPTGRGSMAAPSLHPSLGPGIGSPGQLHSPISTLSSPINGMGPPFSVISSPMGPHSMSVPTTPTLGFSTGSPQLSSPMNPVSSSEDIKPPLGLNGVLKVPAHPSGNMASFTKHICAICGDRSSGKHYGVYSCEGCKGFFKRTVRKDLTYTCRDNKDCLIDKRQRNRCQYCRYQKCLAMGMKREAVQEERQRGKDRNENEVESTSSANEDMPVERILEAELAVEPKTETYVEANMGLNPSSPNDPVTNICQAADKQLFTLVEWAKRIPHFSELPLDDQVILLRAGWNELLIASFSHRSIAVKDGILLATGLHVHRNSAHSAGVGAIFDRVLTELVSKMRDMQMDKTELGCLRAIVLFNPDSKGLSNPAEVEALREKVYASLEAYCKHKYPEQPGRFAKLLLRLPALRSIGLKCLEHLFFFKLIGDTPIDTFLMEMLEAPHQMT
Sequence of Peroxisome proliferator-activated receptor gamma (Homo sapiens) (P37231 whole entry, looked up, the tested form may be a part): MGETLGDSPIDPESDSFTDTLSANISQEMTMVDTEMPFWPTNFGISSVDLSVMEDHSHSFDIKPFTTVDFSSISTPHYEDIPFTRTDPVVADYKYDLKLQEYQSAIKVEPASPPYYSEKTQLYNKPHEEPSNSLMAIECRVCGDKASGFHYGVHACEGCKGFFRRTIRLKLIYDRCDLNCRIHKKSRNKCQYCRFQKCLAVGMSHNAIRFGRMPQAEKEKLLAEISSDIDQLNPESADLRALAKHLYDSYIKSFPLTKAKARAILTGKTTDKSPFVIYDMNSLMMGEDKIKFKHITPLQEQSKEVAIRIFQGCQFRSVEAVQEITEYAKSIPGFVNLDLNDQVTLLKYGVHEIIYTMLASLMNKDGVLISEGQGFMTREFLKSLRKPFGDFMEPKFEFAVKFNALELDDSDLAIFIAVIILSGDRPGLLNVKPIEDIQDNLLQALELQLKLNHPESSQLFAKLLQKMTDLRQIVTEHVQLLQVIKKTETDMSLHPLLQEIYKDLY
Sequence of Bile acid receptor (Homo sapiens) (Q96RI1 whole entry, looked up, the tested form may be a part): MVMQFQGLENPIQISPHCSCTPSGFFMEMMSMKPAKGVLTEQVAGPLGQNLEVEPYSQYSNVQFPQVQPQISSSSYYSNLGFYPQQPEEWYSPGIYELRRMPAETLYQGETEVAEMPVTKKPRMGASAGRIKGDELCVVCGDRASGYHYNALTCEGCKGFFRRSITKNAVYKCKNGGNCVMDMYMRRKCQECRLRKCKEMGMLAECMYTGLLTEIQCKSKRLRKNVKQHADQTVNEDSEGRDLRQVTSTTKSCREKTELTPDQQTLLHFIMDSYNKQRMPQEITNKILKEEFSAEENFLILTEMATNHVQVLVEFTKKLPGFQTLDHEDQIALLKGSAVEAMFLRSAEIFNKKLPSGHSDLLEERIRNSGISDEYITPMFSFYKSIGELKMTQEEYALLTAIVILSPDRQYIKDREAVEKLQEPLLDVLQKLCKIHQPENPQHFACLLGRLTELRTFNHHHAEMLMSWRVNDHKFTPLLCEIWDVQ

Cc1cn([C@H]2C[C@H](N=[N+]=[N-])[C@@H](CO)O2)c(=O)[nH]c1=O
inactive: [1] | [2] | [3] | [4] | [5] | [6]

CCN(Cc1cccnc1)C(=O)c1cccc(Cl)c1[C@]1(C)C(=O)N(Cc2ccc(OC)cc2OC)c2ccc(Cl)cc21
inactive: [1] | [2] | [3] | [4]
active: [5] 21.3 µM | [6] 5.5 µM

O=CCCCC=O
inactive: [2] | [3] | [4] | [5] | [6] | [7]
active: [1] 50 µM

CCCCCCCC[Si](OCC)(OCC)OCC
inactive: [1] | [2] | [3] | [4] | [8] | [9] | [10] | [11] | [12] | [5] | [7]

O=C1CCC(C2CCCCC2)CC1
inactive: [1] | [2] | [3] | [4] | [13] | [9] | [10] | [11] | [12] | [5] | [7] | [15]
active: [8] 80.4 µM | [14] 76.8 µM

CC(C)(c1cc(Br)c(O)c(Br)c1)c1cc(Br)c(O)c(Br)c1
active: [1] 20.6 µM and 72.4 µM | [2] 47.8 µM | [14] 4.41 µM | [12] 4.87 µM | [5] 92.5 µM | [16] 92.3 µM | [15] 47.8 µM
inactive: [2] | [13] | [8] | [9] | [10] | [11] | [7]

CC1(C)NC(=O)N(c2ccc([N+](=O)[O-])c(C(F)(F)F)c2)C1=O
inactive: [1] | [2] | [3] | [4] | [5] | [6] | [15]
active: [16] 80.8 µM

CCN(Cc1cccc(S(=O)(=O)O)c1)c1ccc(C(=C2C=CC(=[N+](CC)Cc3cccc(S(=O)(=O)O)c3)C=C2)c2ccccc2S(=O)(=O)[O-])cc1
active: [2] 46.6 µM
inactive: [1] | [2] | [3] | [4] | [5] | [6] | [7] | [16]

Oc1ccccc1
inactive: [1] | [2] | [3] | [4] | [5] | [7] | [16] | [15]

Cc1cc2c(cc1C(F)(F)F)N(C(=O)Nc1ccc(Oc3cccnc3C)nc1)CC2
inactive: [2] | [3] | [4] | [9] | [17] | [18] | [7]
active: [1] 29.2 µM | [13] 381 nM | [8] 0.495 µM | [14] 0.591 µM | [10] 588 nM | [11] 227 nM | [12] 0.257 µM | [5] 78.5 µM

C[C@]12CC[C@@H]3c4ccc(O)cc4CC[C@H]3[C@@H]1CC[C@H]2O
inactive: [1] | [2] | [3] | [4] | [5] | [6] | [7] | [15]
active: [13] 3520 nM | [8] 1.22 µM | [9] 2.13 µM | [10] 2170 nM | [11] 3310 nM | [12] 2 µM | [16] 50 µM

CCCCCCCCN(C)CCCCCCCC
inactive: [1] | [2] | [3] | [4] | [13] | [8] | [19] | [9] | [10] | [11] | [12] | [5] | [7] | [16] | [15]
active: [14] 50 µM

CCO[Si](CCCNC(N)=O)(OCC)OCC
inactive: [20] | [1] | [3] | [4] | [5] | [7] | [15]

CC[C@H](NC(=O)c1cc(F)ccc1NS(=O)(=O)c1cccc2cccnc12)c1ccccc1
inactive: [1] | [2] | [3] | [4] | [5] | [6] | [7] | [16]

CCCC(=O)OCCC(C)C
inactive: [1] | [2] | [3] | [4] | [5] | [6] | [15]

CCCCCc1ccc(N)cc1
inactive: [1] | [2] | [3] | [4] | [5] | [7]

CC(C)(C)c1csc(-c2cc3cc(OCc4ccccc4CC(=O)O)ccc3o2)n1
active: [20] 69.8 µM | [1] 2.97 µM | [2] 29.1 µM
inactive: [3] | [4] | [5] | [7]

O=C(O)Cn1c(=O)n(Cc2ccc(Br)cc2F)c(=O)c2ccc(Cl)cc21
inactive: [1] | [2] | [3] | [4] | [13] | [8] | [14] | [19] | [9] | [10] | [11] | [17] | [18] | [5] | [7] | [16] | [15]
active: [4] 49.7 µM | [12] 73.3 µM
